From PubChem BioAssay
A selection: hits, their analogues and other compounds. The true share with any hit is near 11%.
HCV inhibitor: qHTS Assay for Inhibitors of Hepatitis C Virus (HCV) | Huh7.5.1 HCVcc-Cre infection, luciferase reporter, 44 h | Potency, µM (series often up to 41.8 µM), for inactives: at the top dose activity change, negative = inhibition, actives largely listed as inhibitors | actives 3.4% (n = 340,000) | AID 651820, 2012
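After 44 h co-culture of compound, cells and HCVcc-Cre (~0.5 moi), substrate is added for 15 min at room temperature and luciferase measured over 15 sec. Cells were seeded at 1,000/well and pre-cultured 4 h.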
AMA1 RON2 block: qHTS for Inhibitors of AMA1-RON; Towards Development of Antimalarial Drug Lead: Primary Screen; AID 720542, 2013; Plasmodium falciparum AMA1 (3D7) - RON2 peptide interaction; Potency, µM (doses to about 58.2 µM), inactives show at the top dose activity change, negative = inhibition, usual class: inhibitors; actives 0.2% (n = 360,000); AlphaScreen AMA1-biotinylated RON2 peptide binding;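 note: 0% = vehicle wells and -100% = peptide control; nearly all actives have a fitted effect of over 45% in size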
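AMA1 (3D7) with his tag at 25 nM final met compounds first, then biotinylated RON2 peptide at 25 nM; detection used donor plus acceptor beads, 10 µg/mL apiece, read by AlphaScreen after 30 min at room temperature.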
Pf growth 48h: Primary qHTS for delayed death inhibitors of the malarial parasite plastid, 48 hour incubation; P. falciparum luciferase growth in erythrocytes, 48 h; Potency, µM (titrated, usually from 28.7 µM), inactives show at the top dose activity change, negative = inhibition, hits mostly inhibitors; actives 5.9% (n = 310,000); AID 504832, 2011
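Luciferase-expressing parasites in RBCs, 2% Hct / 0.1% parasitemia final; RPMI 1640 + 0.5% Albumax; 37 C, 5% CO2, one generation; luminescence read-out, lower signal = inhibition.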
Pf growth 96h: Primary qHTS for delayed death inhibitors of the malarial parasite plastid, 96 hour incubation | actives 6.9% (n = 320,000) | Potency, µM (top dose mostly 28.7 µM), without a hit: at the highest dose activity change, negative = inhibition, hits mostly inhibitors | P. falciparum luciferase reporter growth, 96 h
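Cell-based qHTS: luciferase-tagged P. falciparum in erythrocytes (2% hematocrit, 0.05% parasitemia final) incubated with compounds for 96 hours, 37 C, 5% CO2; luciferase detection reagent then added and luminescence measured.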
* = called active by the depositor; i = inactive; ? = inconclusive; · = not tested or not shown; [ ] = another dose, or the depositor's remark. Calls come from the whole dose curve; as a rule, active = well fitted curve in the direction sought with a large enough effect; inconclusive = small, poorly fitted or top-dose-only effect, or another doubt; inactive = no such curve, though single readings can be large; an effect the other way counts as inactive or inconclusive. Unless noted, % is set by controls: 0 for no effect and ±100 for the full control effect; potency is the fitted concentration of half-maximal effect.

SMILES	HCV inhibitor	AMA1 RON2 block	Pf growth 48h	Pf growth 96h
COC(=O)c1ccc(NC(=O)Cn2nc(-c3ccncc3)nc2SCC(=O)Nc2nccs2)cc1	10%	-12%	?	3%
CCc1ccc(Nc2nc(C)cc(C)n2)cc1	?	3%	93%	109%
CC(C)c1ccc(C2CC(=O)c3cnc(NC(=O)c4ccco4)nc3C2)cc1 (stereo unspecified)	-7%	15%	18%	0%
Cc1ccc(C(=O)NCc2ccco2)c(C)c1	26%	-1%	32%	12µM*
COc1ccc(CCNC(=O)CN(Cc2ccc(Cl)cc2)S(C)(=O)=O)cc1OC	-5%	0%	0%	15µM*
Cc1cccc(C)c1NC(=O)Cn1c(CN2CCCCC2)nc2ccccc2c1=O	1%	11%	15µM*	131%
O=C(NC(=S)N1CCOCC1)c1cn(-c2ccccc2)nc1-c1ccc(F)cc1	0%	73%[11.6 µM]	?	12µM*
CCOC(=O)C1C(=O)C=C(c2ccc(C)cc2)CC1c1ccc([N+](=O)[O-])cc1 (stereo unspecified)	?	-4%	?	9.3µM*
CC(=O)Nc1cccc(-c2csc(Nc3ccccn3)n2)c1	11µM*	-7%	-13%	137%
Cc1cc(C)c2[nH]c(=O)c(CN(Cc3cccnc3)C(=S)NCCCN(C)C)cc2c1	-3%	-11%	?	5%
O=C(CN1C(=O)CCS(=O)(=O)c2ccccc21)NCc1ccccc1	5%	14%	2%	2.6µM*
Cc1sc2nc(SC3CCOC3=O)n(Cc3ccccc3)c(=O)c2c1C (stereo unspecified)	5%	-12%	10%	33%
Cc1cc(C)cc(OCc2nnc(SCC(=O)N3CCCCC3)o2)c1	0%	29%	4%	0%
Cc1c(NC(=O)CN2CCN(c3ccc([N+](=O)[O-])cc3)CC2)c(=O)n(-c2ccccc2)n1C	-26%	-13%	-24%	-19%
N#Cc1c(NC(=S)NC(=O)c2ccccc2)sc2c1CCN(CCc1ccccc1)C2	-9%	·	4.1µM*	2.6µM*
COc1ccc(Oc2cccc(Cl)c2CNC(=O)CCCC(=O)O)cc1	13%	17%	106%	5%
COc1ccc(C)cc1-n1nnnc1SCC(=O)NC1CCCC1	?	-12%	?	44%
CCOC(=O)c1ccccc1NC(=O)CSc1nnc(Cc2cccn2C)n1-c1ccc(F)cc1	16%	-1%	?	59%
Cc1ccc(NC(=O)COc2ccc3c(c2)OCO3)c(Cl)c1	-1%	10%	402%	i
CCn1c(=N)n(CC(=O)C(C)(C)C)c2ccccc21	6%	0%	·	9.3µM*
CCOc1ccc(Nc2n[nH]c(=S)s2)cc1	-6%	34%	?	2.9µM*
COCCCNC(=O)CNC(=S)N(Cc1ccccc1)Cc1cccnc1	10%	-5%	36%	10µM*
O=C(NCCCN1CCOCC1)c1cnccn1	8%	22%	-14%	48%
O=C(O)c1cccc(N2CCCC2)c1	25%	-7%	6%	9.3µM*
Cc1ccc(N2C(=O)N3[C@H]4c5ccccc5OC[C@@H]4[C@@H](c4ccccc4)[C@@]3(C)C2=O)cc1	?	7%	?	8.3µM*
SMILES	HCV inhibitor	AMA1 RON2 block	Pf growth 48h	Pf growth 96h
Cc1c(C(=O)N2CCN(c3cccc(Cl)c3)CC2)cccc1[N+](=O)[O-]	24%	-2%	-2%	-3%
Cc1csc(NC(=O)CN(C)S(=O)(=O)c2cccc3cccnc23)n1	?	-1%	·	66%
COc1ccc(C2CC(=O)c3cnc(N4CCN(Cc5ccccc5)CC4)nc3C2)cc1 (stereo unspecified)	?	-10%	12µM*	12%
Brc1ccc(C2=CSC3=NCCN23)cc1	-20%	-1%	?	29%
Cc1cc(NC(=O)C2CC(=O)N(c3cccc(C)c3C)C2)no1 (stereo unspecified)	-3%	7%	21%	-13%
Cc1ccc(N(C)S(=O)(=O)c2cccc(C(=O)NC3CC(C)(C)NC(C)(C)C3)c2)cc1	?	2%	?	?
COc1ccccc1NC(=O)c1ccc(NC(=O)COC(=O)CCC2CCCC2)cc1	7%	-15%	-18%	40%
OC12CCCCC1C(c1ccc3c(c1)OCO3)N(Cc1ccc(F)cc1)CC2 (stereo unspecified)	-20%	-9%	13µM*	9.3µM*
CC(C)(C)C(=O)Nc1ccc(C(=O)Nc2cccc(Oc3ccc(C(=O)O)c(C(=O)O)c3)c2)cc1	1%	1%	2%	-23%
C=CCNC(=S)Nc1sc2c(c1C(=O)OCC)CCN(C(=O)OCC)C2	6%	37%	13µM*	?
COc1ccc(-c2oc3ccc(-c4cc(OC)c(OC)c(OC)c4)cc3c2-c2ccc(OC)nc2)cc1	3%	0%	?	3.3µM*
CCCC1=Nc2cc(C(=O)N3CCCC3)ccc2Sc2ccc(C)cc21	-22%	-17%	12µM*	6%
CCOC(=O)N1CCN(C(=O)c2ccc3c(c2)N=C(CC)c2cc(C)ccc2S3)CC1	?	-2%	?	?
CCCOc1ccc(C2c3c(oc4ccccc4c3=O)C(=O)N2CCN(CC)CC)cc1OC (stereo unspecified)	-14%	-6%	1.5µM*	?
Cc1cccc(N2CCN(C(=S)Nc3ccc4nc5n(c(=O)c4c3)CCCCC5)CC2)c1C	6.3µM*	5%	-29%	?
CC(NC(=O)c1ccc2c(c1)OCO2)C(c1cccs1)N1CCN(c2ccccc2)CC1 (stereo unspecified)	-16%	?	141%	12µM*
Cc1ccc(CNS(=O)(=O)/C=C/c2ccc3c(c2)OCO3)cc1	?	10%	17%	47%
COc1ccc2c(c1)C(C)=CC(C)(C)N2S(=O)(=O)c1ccc(Br)cc1	?	9%	9.3µM*	-11%
CN(C)CCCNC(=O)c1cc2sc3ccccc3c2s1	10µM*	9%	?	?
Cc1c(Br)c(C(=O)NNC(=O)c2ccc(C(C)(C)C)cc2)nn1C	-11%	79%	24%	32%
COc1ccc(OCC(O)CN(C2CCCCC2)C2CCCCC2)cc1 (stereo unspecified)	-5%	-11%	?	5.9µM*
COc1cc(SC)ccc1C(=O)Nc1cccc(S(=O)(=O)NC2=NCCCCC2)c1	-28%	-5%	?	?
CCOC(=O)C1CCCN(S(=O)(=O)c2cc3c4c(c2)CCC(=O)N4CCC3)C1 (stereo unspecified)	?	9%	?	?
Cc1cc(CNC(=O)COc2ccccc2F)c2ccccc2n1	25µM*	-6%	96%	36%
